Only a selection was taken, and hits are over-represented in it overall.
KDM5B inhibitor = Primary screen for KDM5B Histone Demethylases FDH-coupled qHTS. KDM5B demethylase, FDH-coupled NADH fluorescence (FDH is formaldehyde dehydrogenase). AID 1347165, 2019. Potency, µM (top dose mostly 57.7 µM), hits mostly inhibitors. actives 2.6% (n = 220,000); active = well fitted inhibition curve with a large enough effect; also: 0% is about no effect; nearly all actives have a fitted effect of over 70% in size
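Inhibition is measured as reduced NADH fluorescence generation from FDH coupling to formaldehyde release. Truncated KDM5BΔAP at 200 nM final acts on H3K4me3 peptide (12.5 µM in substrate mix) in pH 7.5 HEPES buffer with Tween-20, 30 min, room temperature.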
An asterisk follows results filed as active; i = inactive; ! = a repeat was not active. Potency is read from the fitted curve at half-maximal effect.

SMILES	KDM5B inhibitor
c1ccc2c(NC3C4CC5CC(C4)CC3C5)nc(N3CCCCC3)nc2c1 (configuration not stated)	i
COc1ccc(Nc2nc3ccccc3nc2NS(=O)(=O)c2ccc(Cl)s2)cc1	i
Cc1ccc(NC(=O)c2cnc(N3CCCCC3)c3ccccc23)c(C)c1	i
Cn1cc(CN2Cc3c(cc(N4CCOCC4)nc3-c3ccc(CO)cc3)C2=O)cn1	35.5µM*
CC(=O)c1cnn(-c2cc(NC3CCCCC3)nc(C)n2)c1C	i
O=C1COc2ccc(-c3ccc(F)cc3)nc2CN1	i
CCc1nc2c(=O)n(CC(=O)NCc3ccc(F)cc3Cl)nc(C)c2s1	i
Cc1ccc(C(=O)N2CCCn3cc(-c4ccccc4F)nc32)cn1	i
O=C(c1ccc(-c2ccc(N3CCCCCC3)nc2)cc1)N1CCCC1	25.1µM*
CN(CC(=O)Nc1cccc2ccccc12)C(=O)CSc1nccn1-c1cccc(F)c1	i
CCOC(=O)c1cc(NC(=O)c2ccc(-c3cc4ccccc4oc3=O)cc2)ccc1N1CCOCC1	i
CCn1cnnc1-c1nn(C)c2c1CN(C(=O)c1n[nH]c(=O)c3ccccc13)CC2	i
CC(=O)Nc1ccc(NC(=O)CC2C(=O)Nc3nc(-c4ccccc4)nn32)cc1 (configuration not stated)	i
Cc1c(-c2ccccc2F)[nH]c2ccc(CNC(=O)C3CCNC3)cc12 (configuration not stated)	28.2µM*
CCOc1ccccc1NC(=O)c1cc2n(n1)CC(c1ccc(Cl)cc1)OC2 (configuration not stated)	22.4µM*
CN1CCCC2(C1)CN(C)c1ccc(C(=O)NCc3cccs3)cc12 (configuration not stated)	35.5µM*
CCOC(=O)C1(NC(=O)c2cc(Br)ccc2F)CCCCC1	i
C#CC(CC)(CC)NC(=O)c1cc(Cl)c(OC)c(OC)c1	i
COc1ccc(CN2CCNc3cnc(Nc4ccccc4)cc3C2)cc1O	39.8µM*
CCOC(=O)c1ccc(NC(=O)Cn2nc(C)n3cccc3c2=O)cc1	i
Cc1cc(=O)n(CC(=O)Nc2cccc(C#N)c2)c(-c2ccc(F)cc2)n1	i
CCc1ccc(CNC(=O)c2c(C)oc3nc(C)nc(N4CCCC4)c23)cc1	i
Cc1cc(=O)oc2cc(OC(=O)COc3ccc4ccccc4c3)ccc12	i
COc1cccc(N2CCN(C(=O)c3cn4ccnc(-c5ccccc5)c4n3)CC2)c1	i
CCc1nc2c(=O)n(CC(=O)NCc3ccc(Br)cc3)nc(C)c2s1	i
SMILES	KDM5B inhibitor
O=C(NCc1ccc(Cl)nc1)c1cnn2c1CN(C(=O)c1cccnc1)CC2	i
O=C(CSc1nnc(N2CCOCC2)n1-c1cccc(F)c1)Nc1ccc2c(c1)OCCO2	i
Cc1ccc2c(=O)cc(C(=O)Nc3ccc(S(=O)(=O)N4CCCC(C)C4)cc3)oc2c1 (configuration not stated)	i
O=C(N1CCN(c2ncccn2)CC1)C1(c2ccc(Cl)cc2)CCOCC1	i
O=C(C[C@@H]1CCNC[C@@H]1Cc1cc(CSc2ccccc2)on1)N1CCN(c2ccccc2)CC1	i
COc1cc(/C=N/O)cc(Br)c1OC(C)=O	i
Cn1c(-c2ccccc2)c(C(=O)C(=O)NC(C)(C)C)c2ccccc21	i
Cc1cccc2cc(C(=O)N3CC[C@H](CO)[C@H](O)C3)oc12	i
CCOc1cc(C(=O)O)ccc1OCc1ccccc1	i
COC(=O)C1=C(N)OC2=C(C(=O)CC(c3ccccc3)C2)C1c1ccc(C)cc1 (configuration not stated)	i
CCOc1ccc2oc(=O)cc(-c3cc4cccc(OC)c4o3)c2c1	i
COc1ccc(-c2noc(-c3nc(-c4cccnc4)no3)n2)cc1OC	i
COC[C@@H]1CN(c2ncccn2)C[C@H]1C(=O)N1CCOCC1	25.1µM*
COc1cc2c(cc1OC)-c1c(c(C(=O)N3CCC(C(N)=O)CC3)nn1-c1ccccc1)C2	i
Cc1ccc(-c2nc(C(=O)NCc3ccc(Cl)cc3)no2)cc1	i
CN(C)C[C@@H]1CN(Cc2ccncc2)C[C@H]1NS(=O)(=O)Cc1ccccc1	i
Cc1ccc(C(=O)N2CCCCCCNC(=O)CC2c2ccccc2)s1 (configuration not stated)	i
CC(CCc1ccccc1)NC(=O)c1ccc[n+]([O-])c1 (configuration not stated)	i
COc1cccc(-c2nc(N3CCOCC3)cc3c2CN(C)C3=O)c1OC	39.8µM*
CN(CC(=O)NC(N)=O)C1CCCCCC1	i
O=C(C1CCN(S(=O)(=O)N2CCOCC2)CC1)N1CCc2nc3cc[nH]n3c(=O)c2C1	31.6µM*
CCCCNC(=S)Nc1ccccc1Cl	i
Cn1cc(C=O)c(-c2ccc3c(c2)OCCCO3)n1	i
COCc1nc2c(NC(=O)CC3CCCCC3)cccn2n1	i

Bioassay records: PubChem, National Center for Advancing Translational Sciences (NCATS)
